Laboratory results published in PubChem BioAssay.
Values joined by “and” are separate entries in the source; they are usually repeats but may differ in a detail not shown here. Equal entries are not always repeated. Inconclusive results are not listed. Active and inactive are the calls of the source.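 How the source made its calls, unless noted: active means normalized viability below 100% at a tested concentration; inactive means the rest.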

Experiments:
[1] = Wnt pathway potentiators raising nuclear beta-catenin – imaging, WNT3A-conditioned medium, mouse C2C12, NPC library, primary screen (AID 1117326; in the data active means nuclear beta-catenin stimulation mostly above about 4.2%, no sharp cut-off; inactive means mostly below about 10%); conditions: stronger effect = higher value
[2] = stimulators of insulin release from INS-1E, primary screen, cell-based, 5 mM glucose, NPC library (AID 1117329;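 active means compound raises insulin release from rat beta cells at 5 mM glucose, no numeric limit stated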); conditions: rat INS-1E insulin secretion, at 10 µM, stronger effect = higher value
[3] = growth inhibition of GSK3B-pretreated HCT116 cells – cell-based, CellTiter-Glo, 0.2 to 20 µM (AID 1117336;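 active means compounds lowering colon cancer cell viability after pretreatment blocking the GSK3B kinase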); conditions: HCT116 viability after GSK3B inhibitor, at 20 µM, stronger effect = higher value
[4] = inhibition of endothelial tube formation, primary screen, imaging, VEGF stimulated, CD31 staining, tube area, NPC library (AID 1117340;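 active means compound that reduces growth-factor-driven endothelial tube area in a mixed cell culture, no cutoff stated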); conditions: VEGF-stimulated ADSC/ECFC co-culture, at 10 µM, stronger effect = higher value
[5] = GLP1 release stimulators, primary, NCI-H716, NPC library (AID 1117341;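 active means compound raises GLP1 secretion from the human gut endocrine cells, with no numeric limit stated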); conditions: NCI-H716 cells, at 10 µM, stronger effect = higher value
[6] = HCT116 colon cancer cell growth inhibition, primary screen, CellTiter-Glo luminescence, NPC library (AID 1117342;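 active means compounds that lower survival of HCT116 colon cancer cells in the luminescence readout, no numeric limit stated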); conditions: at 20 µM (top of the series)
[7] = reduced SW480 viability measured with CellTiter-Glo, NPC library, primary (AID 1117343;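 active means compounds that lower viability of the colon cancer cells in the luminescence readout, with no numeric limit stated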); conditions: CellTiter-Glo luminescence; at 20 µM (top of the series) unless noted
[8] = NPC library primary testing for decreased DLD-1 cell viability via CellTiter-Glo (AID 1117346;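 active means compounds that lower survival of DLD-1 colon cancer cells in the luminescence readout, no cutoff given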); conditions: DLD-1 viability, CellTiter-Glo luminescence; at 20 µM (top of the series)
[9] = viability loss in pontine glioma line – cell-based, JHH-DIPG-1, MIPE4.0, CellTiter-Glo, qHTS, dose response (AID 1347062; cut-off not given, nearly all actives have AC50 up to about 27 µM); conditions: JHH-DIPG-1 viability, CellTiter-Glo ATP luminescence
[10] = viability loss in pontine glioma line – cell-based, SU-DIPG-XXV, MIPE5.0, CellTiter-Glo, qHTS, dose response (AID 1347065; cut-off not given, nearly all actives have AC50 up to about 26 µM;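 further: cells exposed to compound for 48 hours before ATP readout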); conditions: CellTiter-Glo ATP luminescence
[11] = growth inhibition of DIPG cells – cell-based, MIPE4.0 library, CellTiter-Glo luminescence, qHTS (AID 1347066; cut-off not given, nearly all actives have AC50 up to about 30 µM;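 further: cells exposed to compound for 48 hours before readout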); conditions: SU-DIPG-VI viability, CellTiter-Glo ATP luminescence
[12] = JHH-DIPG-1 glioma cell viability, MIPE5.0 library, CellTiter-Glo luminescence, qHTS (AID 1347067; cut-off not given, nearly all actives have AC50 up to about 26 µM;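 further: cells exposed to compound for 48 hours before readout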); conditions: JHH-DIPG-1 glioma viability, CellTiter-Glo ATP luminescence
[13] = viability loss with induced miR-34 in A549 – imaging, A549 dox-inducible miR-34, nuclei and caspase counts, primary screen (AID 1347080;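 active means compounds whose cell count with miR-34 switched on is under 0.7 times the count with it off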); conditions: A549 miR-34 inducible, Hoechst nuclei count, 48 h
[14] = MELAS cybrid and Rieske KO viability enhancers – cell-based, MELAS cybrids, Rieske KO mouse fibroblasts, CellTiter-Glo, primary screen (AID 1508586;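 active means mean z-score across replicates of 1.96 or higher in either the MELAS or the Rieske mutant cell line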;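 further: z relative to plate mean and SD of compound and empty wells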); conditions: low glucose
[15] = drug combination growth inhibition, ovarian cancer – cell-based, oncology-focused library, rucaparib conditional, profiling panel (AID 1508598); conditions: patient-derived ovarian cancer cells, CellTiter-Glo viability, 144 h, stronger effect = lower value

Cc1ccc(Nc2nccc(N(C)c3ccc4c(C)n(C)nc4c3)n2)cc1S(N)(=O)=O
1%: nuclear beta-catenin stimulation ([1]; stimulation, at 2 µM)
1.31 and 0.946: fold change ([13]; measured here: relative caspase fold change +Dox/-Dox)
5260 and 7730: cell count ([13]; measured here: total cells without miR-34 induction)
active: tube area decrease [4] 97.1% | viability decrease (inhibition) [7] 69.3% | AC50 [10] 5.9 µM | AC50 [12] 18.6 µM | viability ([15]; at 0.000305 µM, OCI-C5x cells, with rucaparib 10 µM, 100% = cells with rucaparib alone) 96.4% | viability ([15]; at 0.000305 µM, OCI-C5x cells, without rucaparib) 95.3% | viability ([15]; at 0.000305 µM, OCI-P5x cells, with rucaparib 20 µM, 100% = cells with rucaparib alone) 99% | viability ([15]; at 0.00122 µM, OCI-P5x cells, without rucaparib) 99.5% | viability ([15]; at 0.00488 µM, OCI-C5x cells, without rucaparib) 98.4% | viability ([15]; at 0.00488 µM, OCI-P5x cells, without rucaparib) 99.3% | viability ([15]; at 0.0195 µM, OCI-C5x cells, with rucaparib 10 µM, 100% = cells with rucaparib alone) 98.1% | viability ([15]; at 0.0195 µM, OCI-P5x cells, with rucaparib 20 µM, 100% = cells with rucaparib alone) 97.8% | viability ([15]; at 0.0195 µM, OCI-P5x cells, without rucaparib) 98.3% | viability ([15]; at 0.0781 µM, OCI-P5x cells, with rucaparib 20 µM, 100% = cells with rucaparib alone) 97.9% | viability ([15]; at 0.0781 µM, OCI-P5x cells, without rucaparib) 95.6% | viability ([15]; at 0.313 µM, OCI-C5x cells, without rucaparib) 95.9% | viability ([15]; at 0.313 µM, OCI-P5x cells, without rucaparib) 90.2% | viability ([15]; at 1.25 µM, OCI-C5x cells, without rucaparib) 96.9% | viability ([15]; at 1.25 µM, OCI-P5x cells, with rucaparib 20 µM, 100% = cells with rucaparib alone) 87.9% | viability ([15]; at 1.25 µM, OCI-P5x cells, without rucaparib) 91.3% | viability ([15]; at 5 µM, OCI-P5x cells, with rucaparib 20 µM, 100% = cells with rucaparib alone) 86% | viability ([15]; at 5 µM, OCI-P5x cells, without rucaparib) 86%
4740 and 6080: cell count ([13]; measured here: total cells with miR-34 induction, stronger effect = lower value)
-0.2 and 1.1: z-score ([14]; Rieske KO mouse fibroblast survival, CellTiter-Glo 72 h)
inactive: nuclear beta-catenin stimulation ([1]; at 10 µM) 5.9% | insulin secretion stimulation [2] 4.9% | viability decrease [3] 20.9% | GLP1 secretion stimulation [5] -3.5% | inhibition of viability [6] 48.8% | viability decrease (inhibition) [8] 14.5% | outcome [9] | outcome [11] | fold change ([13]; stronger effect = lower value, cell number ratio, induced over uninduced) 0.9 and 0.786 | z-score ([14]; MELAS cybrid survival, CellTiter-Glo 48 h, stronger effect = higher value) -0.327 and -0.404 | viability ([15]; at 0.000305 µM, OCI-P5x cells, without rucaparib) 100% | viability ([15]; at 0.00122 µM, OCI-C5x cells, with rucaparib 10 µM, 100% = cells with rucaparib alone) 104% | viability ([15]; at 0.00122 µM, OCI-C5x cells, without rucaparib) 106% | viability ([15]; at 0.00122 µM, OCI-P5x cells, with rucaparib 20 µM, 100% = cells with rucaparib alone) 105% | viability ([15]; at 0.00488 µM, OCI-C5x cells, with rucaparib 10 µM, 100% = cells with rucaparib alone) 104% | viability ([15]; at 0.00488 µM, OCI-P5x cells, with rucaparib 20 µM, 100% = cells with rucaparib alone) 100% | viability ([15]; at 0.0195 µM, OCI-C5x cells, without rucaparib) 100% | viability ([15]; at 0.0781 µM, OCI-C5x cells, with rucaparib 10 µM, 100% = cells with rucaparib alone) 103% | viability ([15]; at 0.0781 µM, OCI-C5x cells, without rucaparib) 102% | viability ([15]; at 0.313 µM, OCI-C5x cells, with rucaparib 10 µM, 100% = cells with rucaparib alone) 109% | viability ([15]; at 0.313 µM, OCI-P5x cells, with rucaparib 20 µM, 100% = cells with rucaparib alone) 100% | viability ([15]; at 1.25 µM, OCI-C5x cells, with rucaparib 10 µM, 100% = cells with rucaparib alone) 108% | viability ([15]; at 5 µM, OCI-C5x cells, with rucaparib 10 µM, 100% = cells with rucaparib alone) 112% | viability ([15]; at 5 µM, OCI-C5x cells, without rucaparib) 115%
